In PubChem BioAssay (EPA / NIEHS):
Calls of active or inactive are those of the source. The calls were made as follows: active = hit-call score of the fitted dose curve at least 0.9, where 1 is the maximum; inactive = score below 0.9.

Assays:
[1] = target: Bile acid receptor (Homo sapiens) (UniProt Q96RI1); assay: ATG_IR1_CIS: Attagene CIS-FACTORIAL HepG2 Assay for human Nuclear Receptor Subfamily 1 Group H Member 4 (NR1H4), IR1 submotif (AID 2282946); conditions: IR1 reporter transcription, actives raise or lower the signal
Outline: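 HepG2 cells transiently transfected with multiple cis-promoter-driven reporter units to measure endogenous transcription factor activity; 24 h exposure. Reporter mRNA read by RT-PCR, FAM labelling, HpaI digestion and capillary electrophoresis. Bidirectional fit versus DMSO.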

[2] = ATG_GRE_CIS: Attagene CIS-FACTORIAL HepG2 Assay for human Glucocorticoid Response Elements (GRE) (AID 2282947); conditions: HepG2 GRE cis-reporter, Attagene multiplex mRNA; actives raise or lower the signal
Outline: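 Transiently transfected HepG2 cells carrying GRE cis-reporter units (endogenous TF activity) dosed 24 h; reporter mRNA quantified by RT-PCR, 6-FAM labelling, HpaI digestion and capillary electrophoresis. Bidirectional fit versus DMSO baseline.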

[3] = ATG_ISRE_CIS: Attagene CIS-FACTORIAL HepG2 Assay for human Interferon Regulatory Factor 1 (IRF1) binding to an Interferon-Stimulated Response Element (ISRE) (AID 2282948); conditions: HepG2 ISRE cis-reporter (Attagene), mRNA transcription readout; actives raise or lower the signal
Outline: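 Transiently transfected HepG2 cells carrying cis-element reporter units, dosed 24 hours. Reporter mRNA quantified by RT-PCR, fluorescent primer extension, HpaI digestion and capillary electrophoresis. Bidirectional fitting relative to DMSO.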

[4] = ATG_M_32_CIS: Attagene CIS-FACTORIAL HepG2 Assay for M32 Transcription Factor (Internal Marker) (AID 2282949); conditions: HepG2 Attagene cis-factorial M32 reporter, mRNA; actives raise or lower the signal;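 also: background control marker of the multiplexed CIS panel rather than a real target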
Outline: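 HepG2 cells transiently transfected with multiplexed cis-regulated reporter units, dosed 24 h. Reporter mRNA quantified by RT-PCR, 6-FAM labelling, HpaI digestion and capillary electrophoresis; bidirectional fit vs DMSO.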

[5] = ATG_M_06_CIS: Attagene CIS-FACTORIAL HepG2 Assay for M06 Transcription Factor (Internal Marker) (AID 2282950); conditions: HepG2 Attagene CIS-FACTORIAL M06 internal marker reporter; actives raise or lower the signal
Outline: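 Fluorescence-labelled RT-PCR products from cis-promoter reporter units, cut with HpaI and resolved by capillary electrophoresis, give the signal. Cells are human HepG2, dosed for 24 h. Serves as background control, fitted relative to DMSO.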

[6] = target: Hypoxia-inducible factor 1-alpha (Homo sapiens) (UniProt Q16665); assay: ATG_HIF1a_CIS: Attagene CIS-FACTORIAL HepG2 Assay for human Hypoxia Inducible Factor 1 (HIF1A) (AID 2282951); conditions: HepG2 Attagene cis-factorial HIF1a reporter transcription; actives raise or lower the signal
Outline: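 Measures endogenous transcription-factor activity through cis-regulated reporter mRNA in HepG2. Cells dosed 24 h; transcripts quantified by RT-PCR with 6-FAM-labelled products separated by capillary electrophoresis; DMSO serves as negative control.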

[7] = target: Hepatocyte nuclear factor 6 (Homo sapiens) (UniProt Q9UBC0); assay: ATG_HNF6_CIS: Attagene CIS-FACTORIAL HepG2 Assay for human Hepatocyte Nuclear Factor 6 (HNF6) (AID 2282952); conditions: HepG2 Attagene cis-factorial HNF6 reporter transcription; actives raise or lower the signal
Outline: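 HepG2 cells transiently transfected with cis-element-driven multiple reporter transcription units, dosed 24 h; reporter mRNA quantified by RT-PCR, FAM primer extension, HpaI digestion and capillary electrophoresis; bidirectional fit versus DMSO baseline.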

[8] = target: Heat shock factor protein 1 (Homo sapiens) (UniProt Q00613); assay: ATG_HSE_CIS: Attagene CIS-FACTORIAL HepG2 Assay for human Heat Shock Transcription Factor 1 (HSE) (AID 2282953); conditions: HepG2 HSE cis-reporter, Attagene RNA transcription; actives raise or lower the signal
Outline: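 After a 24 h incubation with test chemical, transfected HepG2 cells were harvested for RNA; reporter transcripts were measured by RT-PCR and capillary electrophoresis. Values reflect gain or loss of signal relative to DMSO.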

[9] = ATG_MRE_CIS: Attagene CIS-FACTORIAL HepG2 Assay for human Metal Responsive Element (MRE) (AID 2282954); conditions: HepG2 MRE cis-reporter transcription, Attagene multiplex; actives raise or lower the signal
Outline: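 HepG2 cells transiently transfected with cis-element-driven reporter units; mRNA measured 24 h after dosing. Reporter transcripts quantified by RT-PCR, FAM labelling, HpaI digestion and capillary electrophoresis; bidirectional fit versus DMSO.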

[10] = ATG_PBREM_CIS: Attagene CIS-FACTORIAL HepG2 Assay for human Phenobarbital-responsive Enhancer Module (PBREM) (AID 2282955); conditions: HepG2 PBREM cis-reporter, Attagene multiplexed transcription; actives raise or lower the signal
Outline: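 Fluorescence of labelled reporter cDNA fragments, resolved by capillary electrophoresis, gives mRNA induction in transfected HepG2 cells treated for 24 h; DMSO serves as negative control and baseline.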

[11] = target: Paired box protein Pax-6 (Homo sapiens) (UniProt P26367); assay: ATG_Pax6_CIS: Attagene CIS-FACTORIAL HepG2 Assay for human Paired Box 6 (PAX6) (AID 2282956); conditions: HepG2 CIS-FACTORIAL PAX6 reporter transcription, RNA readout; actives raise or lower the signal
Outline: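 HepG2 cells transiently transfected with cis-promoter-driven multiplexed reporter units sensing endogenous transcription factor activity; 24 h chemical exposure. Reporter mRNA quantified by RT-PCR, 6-FAM labelling, HpaI digestion and capillary electrophoresis; bidirectional fit versus DMSO baseline.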

[12] = ATG_RORE_CIS: Attagene CIS-FACTORIAL HepG2 Assay for human RAR-related Orphan Receptor Element (RORE) (AID 2282959); conditions: HepG2 Attagene cis-factorial RORE reporter, mRNA; actives raise or lower the signal
Outline: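 Cells were HepG2 carrying transfected cis-regulated reporter constructs, dosed for 24 hours. Total RNA was reverse-transcribed and reporter cDNA amplified, fluorescently labeled and sized by capillary electrophoresis. Activity was fitted bidirectionally relative to DMSO.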

[13] = ATG_Sox_CIS: Attagene CIS-FACTORIAL HepG2 Assay for human SRY-box transcription factor (SOX) (AID 2282960); conditions: HepG2 Attagene cis-factorial SOX reporter, mRNA; actives raise or lower the signal
Outline: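 Transient MRTU transfection of HepG2; 24 h compound incubation; TriZol RNA, oligo(dT) RT, PCR, 6-FAM primer extension, HpaI cut, CE. Bidirectional fit, DMSO = baseline.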

[14] = target: Transcription factor Sp1 (Homo sapiens) (UniProt P08047); assay: ATG_Sp1_CIS: Attagene CIS-FACTORIAL HepG2 Assay for human Specificity Protein 1 (Sp1) (AID 2282961); conditions: HepG2 Sp1 cis-reporter transcription, actives raise or lower the signal
Outline: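 Endogenous Sp1 activity was gauged in human liver HepG2 cells bearing transfected reporter units under a cis-regulating promoter. After 24 h dosing, reporter mRNA was quantified by RT-PCR with capillary electrophoresis, and activity fitted bidirectionally versus DMSO.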

[15] = ATG_SREBP_CIS: Attagene CIS-FACTORIAL HepG2 Assay for human Sterol Regulatory Element Binding (SREBP) (AID 2282962); conditions: HepG2 Attagene cis-factorial SREBP reporter, mRNA; actives raise or lower the signal
Outline: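 HepG2 cells transiently transfected with multiplexed cis-promoter reporter units sensing endogenous transcription factors; reporter mRNA measured 24 h after dosing by RT-PCR, 6-FAM labeling, HpaI digestion and capillary electrophoresis. Bidirectional fit versus DMSO.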

[16] = target: Signal transducer and activator of transcription 3 (Homo sapiens) (UniProt P40763); assay: ATG_STAT3_CIS: Attagene CIS-FACTORIAL HepG2 Assay for human Signal Transducer and Activator of Transcription 3 (STAT3) (AID 2282963); conditions: HepG2, Attagene cis-factorial STAT3 reporter transcription; actives raise or lower the signal
Outline: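 HepG2 cells transiently transfected with multiple cis-element-driven reporter units report endogenous transcription factor activity. After 24 h compound exposure, reporter mRNA is measured by RT-PCR, 6-FAM labelling, HpaI digestion and capillary electrophoresis. Fitted bidirectionally versus DMSO.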

[17] = ATG_TA_CIS: Attagene CIS-FACTORIAL HepG2 Assay for human TA Basal Promoter (AID 2282964); conditions: HepG2 Attagene CIS-factorial TA basal promoter reporter; actives raise or lower the signal
Outline: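 Multiplexed mRNA reporter assay, HepG2, 24 h. Reporter cDNA amplified, 6-FAM primer-extended, HpaI-cut, CE-sized; DMSO = negative control and baseline.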

[18] = ATG_TCF_b_cat_CIS: Attagene CIS-FACTORIAL HepG2 Assay for human T-Cell-Factor with beta-catenin (TCF/b-cat) (AID 2282965); conditions: HepG2 TCF/beta-catenin cis-reporter transcription, actives raise or lower the signal
Outline: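 HepG2 cells transiently transfected with cis-promoter-driven multiplexed reporter units; reporter mRNA measured 24 h after dosing by RT-PCR, FAM labelling, HpaI digestion and capillary electrophoresis. Bidirectional fitting relative to DMSO baseline.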

[19] = ATG_PXRE_CIS: Attagene CIS-FACTORIAL HepG2 Assay for human Pregnane X Receptor Element (PXRE) (AID 2282957); conditions: HepG2 Attagene CIS-FACTORIAL PXRE reporter, mRNA; actives raise or lower the signal
Outline: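 HepG2 cells transiently transfected with cis-regulated multiple reporter transcription units; endogenous factor activity measured as reporter mRNA 24 h after dosing. RT-PCR, fluorescent primer extension, HpaI digestion, capillary electrophoresis; bidirectional fit versus DMSO baseline.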

[20] = ATG_PPRE_CIS: Attagene CIS-FACTORIAL HepG2 Assay for human Peroxisome Proliferator-activated Response Element (PPRE) (AID 2282958); conditions: HepG2 PPRE cis-element reporter, Attagene transcription factor profiling; actives raise or lower the signal
Outline: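 Cells are first transfected transiently with the multiplexed reporter library, then dosed for 24 h. Total RNA is reverse-transcribed, amplified, fluorescently end-labeled and HpaI-cut before capillary electrophoresis; activity is fitted bidirectionally against DMSO controls.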

Measured: AC50

Sequence of Heat shock factor protein 1 (Homo sapiens) (Q00613 whole entry, looked up): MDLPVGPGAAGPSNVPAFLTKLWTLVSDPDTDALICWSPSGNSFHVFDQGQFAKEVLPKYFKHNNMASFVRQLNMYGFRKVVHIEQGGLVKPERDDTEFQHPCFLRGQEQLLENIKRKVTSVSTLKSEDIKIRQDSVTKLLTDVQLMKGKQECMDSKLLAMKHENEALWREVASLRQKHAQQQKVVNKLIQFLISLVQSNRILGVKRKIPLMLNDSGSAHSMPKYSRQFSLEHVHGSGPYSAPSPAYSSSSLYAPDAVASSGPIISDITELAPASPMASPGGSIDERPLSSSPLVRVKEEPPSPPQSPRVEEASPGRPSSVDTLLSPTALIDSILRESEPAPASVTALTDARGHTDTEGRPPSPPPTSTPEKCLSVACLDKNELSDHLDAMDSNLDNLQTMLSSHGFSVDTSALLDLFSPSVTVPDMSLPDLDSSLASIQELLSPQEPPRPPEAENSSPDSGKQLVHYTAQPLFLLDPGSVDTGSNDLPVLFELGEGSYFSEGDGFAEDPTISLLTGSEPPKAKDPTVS
Sequence of Hepatocyte nuclear factor 6 (Homo sapiens) (Q9UBC0 whole entry, looked up): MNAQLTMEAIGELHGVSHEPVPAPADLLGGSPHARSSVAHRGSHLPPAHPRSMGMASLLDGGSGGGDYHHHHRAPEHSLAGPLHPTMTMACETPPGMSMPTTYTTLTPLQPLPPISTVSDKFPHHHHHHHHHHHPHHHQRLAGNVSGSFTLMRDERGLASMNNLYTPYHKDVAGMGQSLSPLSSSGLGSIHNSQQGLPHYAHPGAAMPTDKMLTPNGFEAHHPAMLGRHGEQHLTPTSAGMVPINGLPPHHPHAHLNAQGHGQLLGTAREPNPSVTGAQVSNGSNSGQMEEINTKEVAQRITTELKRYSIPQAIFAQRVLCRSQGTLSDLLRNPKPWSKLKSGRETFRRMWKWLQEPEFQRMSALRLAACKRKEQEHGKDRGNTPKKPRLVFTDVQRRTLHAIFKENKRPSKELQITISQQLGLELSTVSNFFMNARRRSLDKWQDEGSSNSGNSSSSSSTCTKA
Sequence of Transcription factor Sp1 (Homo sapiens) (P08047 whole entry, looked up): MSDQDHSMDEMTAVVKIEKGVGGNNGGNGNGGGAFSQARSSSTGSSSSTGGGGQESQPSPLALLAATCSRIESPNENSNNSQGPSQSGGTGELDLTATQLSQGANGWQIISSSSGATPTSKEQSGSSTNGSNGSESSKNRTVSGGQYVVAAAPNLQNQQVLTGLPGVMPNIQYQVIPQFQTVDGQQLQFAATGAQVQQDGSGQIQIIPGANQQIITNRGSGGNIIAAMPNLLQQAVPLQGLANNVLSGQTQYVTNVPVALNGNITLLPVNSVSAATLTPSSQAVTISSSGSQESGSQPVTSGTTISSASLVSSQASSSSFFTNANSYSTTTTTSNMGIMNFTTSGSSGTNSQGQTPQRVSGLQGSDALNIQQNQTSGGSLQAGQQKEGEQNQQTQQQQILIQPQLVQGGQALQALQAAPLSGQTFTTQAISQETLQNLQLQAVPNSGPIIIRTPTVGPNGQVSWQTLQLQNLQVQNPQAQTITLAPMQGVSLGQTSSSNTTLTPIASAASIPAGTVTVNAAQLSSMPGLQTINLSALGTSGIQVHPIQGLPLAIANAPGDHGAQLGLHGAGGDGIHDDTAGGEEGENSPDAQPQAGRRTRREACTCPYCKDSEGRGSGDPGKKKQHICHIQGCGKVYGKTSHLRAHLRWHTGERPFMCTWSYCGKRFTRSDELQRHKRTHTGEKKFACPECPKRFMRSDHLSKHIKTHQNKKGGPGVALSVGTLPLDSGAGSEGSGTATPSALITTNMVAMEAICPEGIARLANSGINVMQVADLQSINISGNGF
Sequence of Signal transducer and activator of transcription 3 (Homo sapiens) (P40763 whole entry, looked up): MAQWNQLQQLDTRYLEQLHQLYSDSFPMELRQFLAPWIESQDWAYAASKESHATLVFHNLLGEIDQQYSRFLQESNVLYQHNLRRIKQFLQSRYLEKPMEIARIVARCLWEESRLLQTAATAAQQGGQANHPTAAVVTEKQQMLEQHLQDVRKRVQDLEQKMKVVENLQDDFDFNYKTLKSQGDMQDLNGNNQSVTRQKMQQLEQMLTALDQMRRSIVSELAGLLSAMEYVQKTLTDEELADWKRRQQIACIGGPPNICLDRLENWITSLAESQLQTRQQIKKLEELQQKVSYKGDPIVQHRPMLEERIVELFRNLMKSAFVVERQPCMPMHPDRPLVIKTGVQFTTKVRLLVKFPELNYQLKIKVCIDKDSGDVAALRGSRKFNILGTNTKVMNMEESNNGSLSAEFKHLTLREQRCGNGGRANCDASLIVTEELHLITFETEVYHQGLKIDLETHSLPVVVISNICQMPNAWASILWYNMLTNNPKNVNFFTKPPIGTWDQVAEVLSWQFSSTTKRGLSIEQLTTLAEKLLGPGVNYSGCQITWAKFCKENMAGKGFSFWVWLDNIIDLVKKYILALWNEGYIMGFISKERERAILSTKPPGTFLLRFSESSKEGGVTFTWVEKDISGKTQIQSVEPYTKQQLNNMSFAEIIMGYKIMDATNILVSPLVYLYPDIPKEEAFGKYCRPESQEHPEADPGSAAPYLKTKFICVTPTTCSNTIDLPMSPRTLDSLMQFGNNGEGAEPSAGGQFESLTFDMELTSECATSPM
Sequence of Paired box protein Pax-6 (Homo sapiens) (P26367 whole entry, looked up): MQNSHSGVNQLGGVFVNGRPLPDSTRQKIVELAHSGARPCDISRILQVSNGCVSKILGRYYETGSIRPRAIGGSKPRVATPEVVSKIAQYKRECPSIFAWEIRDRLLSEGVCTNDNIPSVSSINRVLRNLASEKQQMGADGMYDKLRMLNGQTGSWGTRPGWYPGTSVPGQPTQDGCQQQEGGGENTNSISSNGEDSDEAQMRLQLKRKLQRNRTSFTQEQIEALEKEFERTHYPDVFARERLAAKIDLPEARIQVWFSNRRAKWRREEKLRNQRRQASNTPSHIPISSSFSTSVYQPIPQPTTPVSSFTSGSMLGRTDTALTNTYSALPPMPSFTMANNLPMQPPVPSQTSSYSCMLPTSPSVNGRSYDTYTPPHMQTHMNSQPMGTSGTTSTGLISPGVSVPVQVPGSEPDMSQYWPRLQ
Sequence of Bile acid receptor (Homo sapiens) (Q96RI1 whole entry, looked up): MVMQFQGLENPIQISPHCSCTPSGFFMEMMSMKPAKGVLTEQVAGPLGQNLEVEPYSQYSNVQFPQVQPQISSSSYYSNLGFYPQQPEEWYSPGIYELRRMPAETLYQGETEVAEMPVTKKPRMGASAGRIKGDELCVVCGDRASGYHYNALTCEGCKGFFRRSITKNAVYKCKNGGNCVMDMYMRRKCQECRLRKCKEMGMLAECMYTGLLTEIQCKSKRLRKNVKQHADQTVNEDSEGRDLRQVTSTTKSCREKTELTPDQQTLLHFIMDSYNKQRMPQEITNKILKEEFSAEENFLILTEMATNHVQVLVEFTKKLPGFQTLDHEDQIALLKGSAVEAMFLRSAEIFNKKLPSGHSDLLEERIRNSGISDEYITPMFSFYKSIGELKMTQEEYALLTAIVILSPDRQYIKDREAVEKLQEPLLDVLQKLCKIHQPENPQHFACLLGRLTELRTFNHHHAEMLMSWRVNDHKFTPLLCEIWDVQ
Sequence of Hypoxia-inducible factor 1-alpha (Homo sapiens) (Q16665 whole entry, looked up): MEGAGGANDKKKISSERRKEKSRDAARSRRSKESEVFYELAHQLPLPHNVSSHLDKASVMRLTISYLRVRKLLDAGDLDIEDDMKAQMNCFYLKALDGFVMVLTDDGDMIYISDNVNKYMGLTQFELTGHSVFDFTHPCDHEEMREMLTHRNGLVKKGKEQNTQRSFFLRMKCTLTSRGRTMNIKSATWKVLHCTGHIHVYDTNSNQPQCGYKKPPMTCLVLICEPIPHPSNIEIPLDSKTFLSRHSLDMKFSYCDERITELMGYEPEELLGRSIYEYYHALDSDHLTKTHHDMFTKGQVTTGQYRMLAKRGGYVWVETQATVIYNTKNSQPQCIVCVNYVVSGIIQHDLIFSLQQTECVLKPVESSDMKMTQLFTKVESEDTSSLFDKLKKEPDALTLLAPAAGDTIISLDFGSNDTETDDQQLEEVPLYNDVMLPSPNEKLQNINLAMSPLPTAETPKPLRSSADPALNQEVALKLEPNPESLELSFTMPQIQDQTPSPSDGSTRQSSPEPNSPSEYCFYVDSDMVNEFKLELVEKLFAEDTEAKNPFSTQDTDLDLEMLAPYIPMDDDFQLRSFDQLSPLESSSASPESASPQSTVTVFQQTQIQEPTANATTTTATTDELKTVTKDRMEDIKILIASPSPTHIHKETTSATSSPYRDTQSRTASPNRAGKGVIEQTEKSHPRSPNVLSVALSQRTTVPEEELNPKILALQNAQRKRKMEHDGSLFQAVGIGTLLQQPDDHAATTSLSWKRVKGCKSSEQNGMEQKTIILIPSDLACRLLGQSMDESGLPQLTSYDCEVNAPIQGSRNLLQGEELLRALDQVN

O=C(O)COCC(=O)O
not listed: [19] | [20]
inactive: all other assays above

c1ccc2cc(Nc3ccc(Nc4ccc5ccccc5c4)cc3)ccc2c1
active: [12] 5.31 µM
inactive: all other assays above

CC1(C)C(=O)N(Cl)C(=O)N1Br
active: [19] 62.7 µM
inactive: all other assays above

C1CCCCC1
not listed: [15] | [20]
inactive: all other assays above

O=[N+]([O-])c1ccc(O)cc1C(F)(F)F
active: [3] 48 µM | [9] 61.1 µM | [19] 84.1 µM | [12] 49 µM | [14] 100 µM
not listed: [15]
inactive: all other assays above

CCCC[O][Al]([O]CCCC)[O]CCCC
not listed: [18]
inactive: all other assays above

O=C(Nc1ccc2c(c1)Cc1ccccc1-2)C(F)(F)F
active: [6] 22.6 µM | [19] 27.7 µM | [12] 17.5 µM
not listed: [15] | [20]
inactive: all other assays above

CN(C)CCOc1ccc(/C(=C(/CCCl)c2ccccc2)c2ccccc2)cc1
active: [19] 1.18 µM
not listed: [12] | [18]
inactive: all other assays above

CC(C)(C)C1=CC(=O)C(C(C)(C)C)=CC1=O
inactive: [1] | [4] | [5] | [10] | [12] | [13] | [14] | [16] | [17]
active: [2] 50 µM | [3] 71.2 µM | [6] 33.3 µM | [7] 78.1 µM | [8] 97.3 µM | [9] 50 µM | [11] 61.5 µM | [19] 1.29 µM | [15] 25.7 µM | [18] 50 µM

ClC(c1ccccc1)(c1ccccc1)c1ccccc1
active: [19] 2.59 µM
not listed: [15]
inactive: all other assays above

CC(C)=CCCC(C)CCOC=O (configuration not stated)
active: [19] 100 µM
inactive: all other assays above

C=Cc1ccncc1
inactive: [1] | [2] | [4] | [5] | [6] | [10] | [16] | [17]
active: [3] 55.9 µM | [7] 33.9 µM | [8] 75.8 µM | [9] 28.2 µM | [11] 33.1 µM | [19] 33.1 µM | [12] 10.2 µM | [13] 21.8 µM | [14] 27.1 µM | [15] 17.1 µM | [18] 57 µM

CCCCCCCCCCCCCC(=O)OCC(O)CO (configuration not stated)
active: [15] 67 µM
not listed: [12] | [20]
inactive: all other assays above

C=CC(C)(O)CCC=C(C)C (configuration not stated)
active: [19] 46.9 µM
not listed: [8] | [12] | [20]
inactive: all other assays above
